Screens: PubChem, National Center for Advancing Translational Sciences (NCATS)
JMJD2A Tudor = JMJD2A Tudor domain (human) inhibition. AID 504339. Potency, µM (highest dose often 114 µM), inactives show at the top dose activity change, negative = inhibition, most hits filed as inhibitors. O75164. 390,000 compounds, 4.4% hits. AlphaScreen JMJD2A-Tudor / H3K4me3 peptide binding; note: % is set by controls: 0 for no effect and ±100 for the full control effect; nearly all actives have a fitted effect of over 50% in size
ALOX12 inh = inhibitors of human 12S-lipoxygenase ALOX12; P18054; purified 12hLO, xylenol orange hydroperoxide absorbance; Potency, µM (series often up to 108 µM), for inactives: at the highest dose activity change, negative = inhibition, actives largely listed as inhibitors; AID 1671190; 580,000 compounds, 1.1% hits; note: % is set by controls: 0 for no effect and ±100 for the full control effect
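Purified human 12hLO at 150 nM in 25 mM Hepes, 0.01% Triton X-100, pH 7.0, preincubated 15 min at room temperature with compound. Reaction started with 40 uM arachidonic acid, 30 min at room temperature. Hydroperoxide measured by Fe-xylenol orange, 573/405 nm absorbance ratio.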
G9a inh = inhibitors of human histone lysine methyltransferase G9a; Q96KQ7; G9a H3K9 monomethylation, AlphaScreen, 2 h; Potency, µM (doses to about 102 µM), for inactives: top-dose activity, negative = inhibition, hits mostly inhibitors; 350,000 compounds, 8.8% hits; AID 504332; note: % is set by controls: 0 for no effect and ±100 for the full control effect; nearly all actives have a fitted effect of over 75% in size
Target sequence (Q96KQ7 913-1193 limits assumed): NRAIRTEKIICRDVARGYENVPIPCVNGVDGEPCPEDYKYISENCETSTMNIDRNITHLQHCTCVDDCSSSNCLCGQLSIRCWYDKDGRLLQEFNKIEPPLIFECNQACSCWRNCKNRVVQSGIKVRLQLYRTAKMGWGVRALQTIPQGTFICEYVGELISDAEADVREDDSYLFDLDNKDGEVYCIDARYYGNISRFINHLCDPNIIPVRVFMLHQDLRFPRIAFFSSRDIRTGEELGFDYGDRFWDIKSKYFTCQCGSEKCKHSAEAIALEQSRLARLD
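Readings reflect AlphaScreen signal from monomethyl-H3K9 antibody detection. HMT at 20 nM; substrate b-H3K9 500 nM; cofactor SAM 20 uM; 2 h RT reaction; compounds tested as titrations in qHTS with 15 min preincubation.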
BAZ2B block = inhibitors of human BAZ2B bromodomain | 360,000 compounds, 4.4% hits | AlphaScreen BAZ2B-H3K14Ac peptide displacement | Q9UIF8 | Potency, µM (doses to about 114 µM), inactives show top-dose activity change, negative = inhibition, actives largely listed as inhibitors; note: % is set by controls: 0 for no effect and ±100 for the full control effect; nearly all actives have a fitted effect of over 60% in size
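Protein-peptide AlphaScreen: BAZ2B 50 nM, b-H3K14Ac 50 nM, 1x PBS pH 7.4 + 0.01% Tween-20. Preincubation 30 min RT; cpd 30 min RT (top 110 uM); beads 20 min RT, light-protected.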
Sfp PPTase inh = inhibitors of Bacillus subtilis Sfp phosphopantetheinyl transferase | Biochemical Sfp PPTase activity, qHTS | Potency, µM, for inactives: largest response in the series, negative = inhibition, most hits filed as inhibitors | Q9F4F7 | 310,000 compounds, 3.5% hits;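 note: the enzyme is Sfp with the accession as filed and its product quenches rhodamine fluorescence; 0% = enzyme reaction without inhibitor and -100% = no enzyme wells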
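Sfp 15 nM + cpd, 15 min RT; start w/ rhodamine-CoA 5 uM, BHQ-2-YbbR 12.5 uM (final); 50 mM Hepes pH 7.6, 10 mM MgCl2, 0.01% NP-40, 0.01% BSA; read 525/598 nm at 0 and 30 min.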
HP1b binding inh = blocks HP1-beta chromodomain binding to methylated histone tails; AlphaScreen HP1-beta / biotin-H3K9me3 peptide binding; Potency, µM (highest dose often 114 µM), without a hit: at the highest dose activity change, negative = inhibition, hits mostly inhibitors; 390,000 compounds, 0.56% hits; note: nearly all actives have a fitted effect of over 70% in size
Target sequence (P83916 whole entry, looked up): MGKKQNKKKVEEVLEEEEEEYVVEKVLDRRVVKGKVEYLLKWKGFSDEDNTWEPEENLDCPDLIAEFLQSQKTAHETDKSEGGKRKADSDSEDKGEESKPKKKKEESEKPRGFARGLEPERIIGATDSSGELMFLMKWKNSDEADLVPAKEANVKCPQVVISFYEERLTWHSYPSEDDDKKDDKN
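HP1-beta protein (50 nM final) preincubated 30 min at room temperature with biotinylated H3(1-18)K9me3 peptide (50 nM) in PBS pH 7.4, 0.01% Tween-20, then compound added for 30 min. AlphaScreen streptavidin donor/nickel chelate acceptor beads (10 ug/mL final), 30 min dark, luminescence read.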
* = called active by the depositor; i = inactive; u = inconclusive; x = not tested or not shown; [ ] = another dose, or the depositor's remark. Only some compounds are listed: those with a hit (about 8.7% of all), similar ones and a draw of the others. Calls come from the whole dose curve; as a rule, active = well fitted curve in the direction sought with a large enough effect; inconclusive = small, poorly fitted or top-dose-only effect, or another doubt; inactive = no such curve, though single readings can be large; an effect the other way counts as inactive or inconclusive. Potency is the fitted concentration of half-maximal effect.

SMILES | JMJD2A Tudor | ALOX12 inh | G9a inh | BAZ2B block | Sfp PPTase inh | HP1b binding inh
CC(=O)Nc1nc(C(=O)O)cs1 | 3.98µM* | u | 22.4µM* | 31.6µM* | u | u
COc1ccc(-c2nc(-c3ccccc3)nc3c2CN(C(=O)C2CC2)CC3)cc1 | x | -13.5% | x | x | x | x
CCn1c(SCC(=O)N(C)c2c(N)n(Cc3ccccc3)c(=O)[nH]c2=O)nc2ccccc21 | -3.2% | 0.0% | x | 1.8% | 28.2µM* | -20.2%
CC1C2(C)OC(=N)C(C#N)(C(C)O2)C1(C#N)C#N (centres undefined) | -7.4% | x | 70.8µM* | -23.5% | -10.2% | 68.0%
C/C(=N\O)C1(C)N(O)C(C)(C)C(c2ccco2)=[N+]1[O-] (centres undefined) | -5.1% | -7.7% | 40.7%[59 µM] | -2.0% | 13.8% | 43.1%
C=CCc1ccccc1OCCNCCCOC | 2.51µM* | -17.5% | 8.91µM* | -34.8% | 23.5% | -35.5%
Cc1ccc(NC(=O)c2cc3n(n2)CC(c2ccc(Cl)cc2)OC3)cc1F (centres undefined) | x | 4.6% | x | x | x | x
COc1ccc(CN2CCCCCC2c2cccs2)c(OC)c1 (centres undefined) | x | 0.2% | x | x | x | x
O=[N+]([O-])c1cc(-c2ccc(/C=N\n3cnnc3)o2)cc([N+](=O)[O-])c1 | u | -62.8% | 44.7µM* | -37.6% | u | u
O=C(NNC(=O)c1csc(-c2cccnc2)n1)c1ccccc1 | 2.1% | 0.4% | x | -6.7% | 89.1µM* | 36.7%
CCOc1ccc(C2Cn3nnc(-c4nc(-c5ccc(OC)cc5)no4)c3CO2)cc1 (centres undefined) | x | 11.5% | x | x | x | x
COC(=O)C1=C(C)N(Cc2ccco2)C(=O)N[C@H]1c1ccccc1 | x | x | u | -28.5% | -6.8% | x
COc1ccc(OCC#CCNC(C)(C)C)cc1 | 39.8µM* | -23.4% | 7.94µM* | 56.2µM* | u | u
COc1ccc(CN(CC2CCC(C(=O)O)CC2)C(=S)Nc2cc(Cl)ccc2OC)cc1 (centres undefined) | -7.9% | u | u | -0.6% | 39.8µM* | 18.0%
CCNC(=O)c1sc(=S)n(-c2ccc(C)cc2)c1N | -18.8% | u | 31.6µM* | -29.9% | 56.2µM* | u
O=c1cnnc(N/N=C/c2ccccn2)[nH]1 | 3.16µM* | 64.0% | 32.2% | 8.91µM* | 8.4% | 20.5%
CC1=C(c2ccccc2)[N+](=O)C2(CCCCC2)N1[O-] | -13.8% | 4.0% | 50.1µM* | -13.2% | 7.7% | 3.1%
Cc1ccc(C(=O)NCc2nnc3ccc(-c4ccc(C)c(C)c4)nn23)s1 | x | 35.0% | x | x | x | x
CCOC(=O)c1ccc2c(c1)[n+](CC)c(C)n2-c1ccccc1 | 0.7% | u | 31.6µM* | u | -5.9% | -24.6%
COc1cc(OC)cc(C(=O)NC(=S)NNC(=O)[C@H]2C[C@@H]2c2ccccc2)c1 | u | u | 20µM* | -19.4% | -9.4% | -22.8%
COc1ccccc1OCC(=O)Nc1cc(S(=O)(=O)N2CCCCC2)ccc1N1CCCCC1 | u | u | 8.91µM* | 79.4µM* | -14.8% | -3.3%
COc1cc(CNc2ccc3[nH]c(=O)[nH]c3c2)ccc1OCc1ccccc1F | u | u | u | -35.0% | -8.9% | -8.2%
C#CCOCCOCCOCCNc1nc(N2CCN(C(=O)Cn3cc(CCO)nn3)CC2)nc(N2CCN(C(=O)Cn3cc(CCO)nn3)CC2)n1 | -10.5% | u | x | x | x | 30.6%
COCCSc1ccc2c(c1)OCCCO2 | x | -15.4% | x | x | x | x
CCn1c(CN(Cc2ccccc2)Cc2ccccc2)nc2c1c(=O)[nH]c(=O)n2C | x | 22.3% | x | x | x | x
SMILES | JMJD2A Tudor | ALOX12 inh | G9a inh | BAZ2B block | Sfp PPTase inh | HP1b binding inh
N#Cc1cccc(CN2CCC3(CC2)CC(Cc2nc(C4CC4)no2)CCO3)c1 (centres undefined) | x | 16.4% | x | x | x | x
CCN1C(=O)C(CC(=O)NC2CCCCC2)Sc2ncccc21 (centres undefined) | x | -3.2% | x | x | x | x
Cc1nc2ccccc2nc1CS(=O)(=O)C(C)C(=O)NCC(C)C (centres undefined) | x | -14.6% | x | x | x | x
Cc1ncc2n1C(=O)N(C1CCN(C(=O)c3ccccc3Cl)CC1)C2 | x | -7.7% | x | x | x | x
CCCCCCCN1N=C(C)C(C(=O)c2ccccc2)C1=O (centres undefined) | 50.1µM* | 0.0% | u | u | 10.4% | 5.4%
COc1ccc(C(=O)NC[C@@H]2C=C(C)[C@H](Cc3nnc(-c4ccncc4)o3)C[C@H]2C(C)C)cc1 | x | 4.0% | x | x | x | x
COCc1ccc2c(c1)c(OC(C)(C)C(=O)NCCc1cccnc1)nn2Cc1ccccc1 | x | -2.6% | x | x | x | x
CC(C)Cn1c(-c2csc3ccccc23)n[nH]c1=S | 79.4µM* | u | u | -8.6% | -17.5% | 1.9%
O=c1oc2ccc(Cl)cc2cc1-c1nc(-c2ccc(F)cc2)no1 | x | 0.7% | x | x | x | x
